Experimental data from PubChem BioAssay (NCATS).
Records with an inconclusive call do not appear. Entries that show only a call come without a potency. The source made the active and inactive calls. Calls come from the whole dose curve; as a rule, active = well fitted inhibition curve with a large enough effect; inconclusive = small, poorly fitted or top-dose-only effect; inactive = flat fitted curve, though single readings scatter.

Molecular target: Calcium and integrin-binding protein 1 (Homo sapiens) (UniProt Q99828)
Sequence (Q99828 whole entry, looked up): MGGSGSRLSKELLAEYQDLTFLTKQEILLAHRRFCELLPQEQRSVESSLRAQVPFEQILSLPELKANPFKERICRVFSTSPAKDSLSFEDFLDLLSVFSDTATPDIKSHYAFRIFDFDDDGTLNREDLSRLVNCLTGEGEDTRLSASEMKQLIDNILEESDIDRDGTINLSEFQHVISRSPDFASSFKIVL
Experiment: Primary qHTS for Identification of Calcium Integrin Binding Protein 1 (CIB1) Competitor (AID 1508620);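 note: GST tagged CIB1 binding a fluorescein labelled alphaIIb integrin peptide tracer; top concentration of the series differs between compounds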
Details: CIB1-GST / FITC-alphaIIb peptide fluorescence polarization; series mostly up to 114 µM
Outline: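 CIB1-GST (1 uM final) and compound incubated 15 min at room temperature before adding FITC-alphaIIb peptide tracer (100 nM final). Competition for binding read by fluorescence polarization (ex 480, em 540) after another 15 min at room temperature.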

| SMILES | Potency |
| --- | --- |
| Cc1ccc(OCCn2c(CCNC(=O)c3ccccc3C)nc3ccccc32)cc1 | inactive |
| Cc1ccccc1-c1nc(NCc2ccc(-c3cccnc3)cc2)c2ccccc2n1 | inactive |
| FC(F)(F)c1ccccc1-c1nc(NCc2ccc(Br)cc2)c2ccccc2n1 | inactive |
| CC(C)CN1CCN(C(=O)COC(=O)c2ccc(S(C)(=O)=O)c([N+](=O)[O-])c2)CC1 | inactive |
| O=C1N/C(=C\c2ccco2)C(=O)N1Cc1ccccc1 | inactive |
| CC(C)(C)OC(=O)N1CCN(c2ccc(NCc3ccc(-c4cccc([N+](=O)[O-])c4)o3)cc2)CC1 | inactive |
| CC1=C(C(=O)Nc2ccccc2)C(c2ccccc2Br)N=C(Nc2nc3ccccc3o2)N1 (stereo not given) | inactive |
| NC(=O)C1CCN(c2ncnc(-c3ccc4c(c3)OCCCO4)n2)CC1 | inactive |
| COc1ccc(CCNC(=O)Cn2nc(-c3ccc(C)cc3)ccc2=O)cc1OC | inactive |
| COc1ccc(OC)c(-c2nnc(NC(=O)Nc3ccc4ccccc4c3)s2)c1 | inactive |
| Cn1nnnc1Sc1ncnc2scc(-c3ccccc3C#N)c12 | inactive |
| Clc1ccccc1-c1ccc2ncnc(NCc3cccs3)c2c1 | inactive |
| Cc1ccc(-c2ccc(=O)n(CC(=O)NCCCc3ccccc3)n2)cc1 | inactive |
| COc1ccc(NC(=O)c2cccnc2)cc1S(=O)(=O)Nc1ccc(Br)cc1 | inactive |
| Cc1ccc(CNc2ncnc3ccc(-c4ccc(C(=O)N(C)C)o4)cc23)o1 | inactive |
| CC(C)(C)c1ccc(Nc2nc(C#N)nc(NC3CCCC3)n2)cc1 | inactive |
| O=C1Nc2c(Cl)cccc2/C1=C\c1cc(Cl)c(O)c(Cl)c1 | inactive |
| O=C(CNC(=O)c1cccc2ccccc12)OC(C(=O)Nc1cc(C(F)(F)F)ccc1Cl)c1ccccc1 (stereo not given) | inactive |
| Cc1cc(C)nc(NC(=S)N2CCN(c3cncs3)CC2)c1 | inactive |
| Cc1ccc(NS(=O)(=O)c2cc3c(cc2Cl)CCC(=O)N3)cc1C | inactive |

| SMILES | Potency |
| --- | --- |
| FC(F)(F)c1ccccc1-c1nc2c(c(NCc3ccc(-c4cccnc4)cc3)n1)CCC2 | inactive |
| O=c1c2ccccc2nc2sc(Nc3ccc(Sc4ccccc4)cc3)nn12 | inactive |
| O=C(O)c1ccc(-c2cccc(-c3nn4c(=O)cc(N5CCNCC5)nc4s3)c2)cc1 | inactive |
| Cc1noc(C)c1-c1ccc2ncnc(NCc3ccc(C(F)(F)F)cc3)c2c1 | inactive |
| CN1CCN(c2cccc(Nc3nn4c(=O)c5ccccc5nc4s3)c2)CC1 | inactive |
| N#CN1CCC(NS(=O)(=O)c2ccc(F)cc2)CC1 | inactive |
| Cc1cccc2c1NC(=O)/C2=C/c1cc(Cl)c(O)c(Cl)c1 | inactive |
| O=C(Nc1ccc(-c2nc3ccccc3[nH]2)cc1)Nc1ccc2c(c1)OCCO2 | inactive |
| N=c1c2c(ncn1CCN1CCOCC1)Oc1ccc3ccccc3c1C2c1ccccc1 (stereo not given) | inactive |
| O=C(Nc1ccc2ccccc2c1)Nc1cccc(-c2ccncc2)n1 | inactive |
| CN(CCc1ccco1)c1ncnc2ccc(-c3ccc4c(c3)OCO4)cc12 | inactive |
| Cc1cc2c(s1)c1cnn(Cc3c(F)ccc(F)c3Cl)c(=O)c1n2C | inactive |
| Cc1cc(C)nc(NC(=S)N2CCN(c3ccc4c(c3)OCO4)CC2)c1 | inactive |
| O=C(Nc1cccc(Cc2ccccc2)n1)c1ccc(-c2cccc([N+](=O)[O-])c2)o1 | inactive |
| NC(=O)c1cccc(-c2noc(-c3ccccc3C(F)(F)F)n2)c1 | inactive |
| N#Cc1ncc(C(=O)OCC(=O)NC2C3CC4CC(C3)CC2C4)cn1 (stereo not given) | inactive |
| Cc1ccc2nc3sc(C(=O)NCCN4CCOCC4)cc3cc2c1 | inactive |
| COc1cc(O)c(C(CC(=O)N2CCCC(c3nc4ccccc4o3)C2)c2ccc3c(c2)OCO3)c(OC)c1 (stereo not given) | inactive |
| COc1cc(-c2ccc3ncnc(N(C)Cc4csc(C)n4)c3c2)cc(OC)c1OC | inactive |
| O=C(O)c1cccc(S(=O)(=O)N2CCN(S(=O)(=O)c3ccc4c(c3)OCCO4)CC2)c1 | inactive |
